From PubChem BioAssay
HCV inhibitor – qHTS Assay for Inhibitors of Hepatitis C Virus (HCV). Huh7.5.1 HCVcc-Cre infection, luciferase reporter, 44 h. Potency, µM (titrated, usually from 41.8 µM), for the others: top-dose activity change, negative = inhibition, actives largely listed as inhibitors. actives 3.4% (n = 340,000). AID 651820, 2012; also: potency is read from the fitted curve at half-maximal effect
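Reporter virus HCVcc-Cre (~0.5 moi) infects cells exposed to compound; seeding density 1,000 cells/well with 4 h settling beforehand. Luminescence, 15 sec read, taken 44 h post-infection following a 15 min RT substrate incubation.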
MARV entry inh – qHTS for inhibitors of binding or entry into cells for Marburg Virus | Potency, µM (highest dose often 37.8 µM), for the others: at the top dose activity change, negative = inhibition, hits mostly inhibitors | actives 1.8% (n = 300,000) | Marburg virus pseudotyped entry inhibition, cell reporter; calls by dose curve; tested in HEK293 cells; also: potency is read from the fitted curve at half-maximal effect
LASV entry inh – qHTS for Inhibitors of binding or entry into cells for Lassa Virus; Lassa virus pseudotype entry inhibition, cell reporter; Potency, µM (titrated, usually from 37.9 µM), for inactives: top-dose activity change, negative = inhibition, most hits filed as inhibitors; AID 540256, 2011; actives 1.2% (n = 300,000); calls by dose curve; tested in HEK293 cells; also: potency is read from the fitted curve at half-maximal effect; nearly all actives have a fitted effect of over 50% in size
Pf growth 96h – Primary qHTS for delayed death inhibitors of the malarial parasite plastid, 96 hour incubation | P. falciparum luciferase reporter growth, 96 h | Potency, µM (highest dose often 28.7 µM), for the others: at the top dose activity change, negative = inhibition, most hits filed as inhibitors | actives 6.9% (n = 320,000) | AID 504834, 2011; also: potency is read from the fitted curve at half-maximal effect
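Delayed-death screen, second-generation endpoint: infected erythrocytes, 2% hematocrit, 0.05% parasitemia final; 96 hours at 37 C, 5% CO2; luciferase detection reagent; luminescence decrease equals reduced growth.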
Pf growth 48h – Primary qHTS for delayed death inhibitors of the malarial parasite plastid, 48 hour incubation; P. falciparum luciferase growth in erythrocytes, 48 h; Potency, µM (top dose mostly 28.7 µM), inactives show at the top dose activity change, negative = inhibition, hits mostly inhibitors; actives 5.9% (n = 310,000); also: potency is read from the fitted curve at half-maximal effect
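Compounds are pin-transferred into medium, infected erythrocytes (2% hematocrit, 0.1% parasitemia final) are added, and plates sit one parasite generation at 37 C in 5% CO2. Detection reagent is then added and luminescence measured.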
HCMV antiviral – qHTS Assay for inhibitors of the human cytomegalovirus (HCMV); HFF cells, HCMV-luciferase reporter, 72 h; hits give low values; activity change, negative = inhibition, % at 57.5 µM; actives 4.5% (n = 410,000); AID 1259415, 2018; in the data active = activity change below about -60%; inconclusive = no clear call, values can overlap the other calls; inactive = above about -39%
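Screen run at 2 compound doses on HFFs infected with reporter HCMV, MOI 1 PFU/cell. Luciferase activity from cell lysates at 72 h post infection gave inhibition relative to buffer-only and Salinomycin wells.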
Numbers without * were called inactive; i = inactive; ? = inconclusive; · = no result shown; [ ] = another dose, or the depositor's remark. Rows were chosen to be rich in hits. Some 14% of all compounds tested hit in one or more screens of this group. Unless noted, calls follow the shape of the dose curve; as a rule, active = well fitted inhibition curve with a large enough effect; inconclusive = small, poorly fitted or top-dose-only effect, or another doubt; inactive = no such curve, though single readings can be large or run the other way. % is scaled to controls: 0 for no effect and ±100 for the full control effect.

SMILES	HCV inhibitor	MARV entry inh	LASV entry inh	Pf growth 96h	Pf growth 48h	HCMV antiviral
O=C(Nc1ccc(S(=O)(=O)N2CCCC2)cc1)c1ccccc1	6.6%	?	1.5%	-10.3%	-29.6%	3.6
Cn1c(C(=O)N2CCN(C(=O)c3ccco3)CC2)cc2c(=O)n3ccccc3nc21	?	-3.9%	2.9%	4.65µM*	19.0%	14.4
CCN(CC)c1nc2c(c(=O)[nH]c(=O)n2C)n1CCOc1ccccc1	-10.9%	-1.8%	-6.2%	0.657µM*	0.0%	9.4
Cc1cc(C(=O)CN2C(=O)NC3(CCCc4ccccc43)C2=O)c(C)n1Cc1cccs1 (stereo not drawn)	-25.1%	?	-2.2%	·	·	-37.5
COCCN(Cc1ccc(C)cc1)C(=O)[C@H]1O[C@@H](n2ccc(N)nc2=O)[C@H](O)[C@@H]1O	·	·	·	·	·	22.3
Cc1ccc(Cn2nnc3c(=O)[nH]c(C4CCN(S(=O)(=O)c5ccccc5)CC4)nc32)cc1	15.9%	?	?	29.6%	13.5%	7.3
COc1ccccc1CNC(=O)CN1C(=O)CSc2c1c(C)nn2-c1ccccc1	·	·	-19.1%[46.1 µM]	·	·	-6.9
O=C(CN1CCOCC1)N1CC(=O)N2[C@@H](CO)[C@H](c3ccc(Br)cc3)[C@@H]2C1	·	·	·	·	·	-1.6
COc1ccc(NS(=O)(=O)c2c(C)nc3scc(C)n3c2=O)cc1	·	-15.0%[46.1 µM]	18.0%[46.1 µM]	·	·	-5.9
Cc1ccc(CN2CCCn3nc(C(=O)NCCc4ccc(Cl)cc4)cc3C2=O)cc1	·	·	1.5%[46.1 µM]	·	·	-12.4
OCC1(CCOc2ccccc2)CCN(C2Cc3ccccc3C2)CC1	-2.4%	·	·	?	8.28µM*	-36.6
Cc1ccc(C(=O)Nc2nnc(S(=O)(=O)N3c4ccccc4CC3C)s2)cc1 (stereo not drawn)	·	·	-2.2%[46.1 µM]	·	·	0.4
O=C(Cc1ccccc1)NCC(=O)N1CCN(c2ccc(F)cc2)CC1	·	·	·	·	·	15.0
Cc1ccc(S(=O)(=O)N2CCCCC2C(=O)NCc2ccco2)cc1 (stereo not drawn)	-10.9%	6.6%	?	5.22µM*	?	43.3
COc1ccc2c(C)cc(=O)oc2c1C	-8.8%	13.1%	8.3%	5.86µM*	·	1.0
Cc1ccc(/C=N/NC(=O)c2cccc(S(=O)(=O)Nc3ccccc3Cl)c2)o1	38.0%	6.6%	6.7%	2.9%	23.7%	-17.1
Oc1ccccc1CNc1ccc(Br)cn1	?	?	?	130.4%	86.2%	-105.3*
CN(C)CC(=O)N1c2ccccc2CCc2ccc(NC(=O)c3ccc(N)cc3)cc21	?	?	16.2%	65.2%	5.86µM*	?
CNC(=S)N1N=C2c3ccccc3CCC2C1c1ccccc1Cl (stereo not drawn)	-22.7%	8.6%[14.2 µM]	?	?	?	?
O=C(/C=C/c1ccccc1)c1ccc2c(c1)OCCCCO2	-1.7%	?	?	i	121.9%	102.6
COc1ccc(OCC(=O)Nc2ccc(C)cc2)cc1	1.7%	-3.1%	-10.8%	63.7%	41.0%	-96.6*
Cc1ccc(NC(=O)CN(C)C(=O)c2cccnc2Nc2cccc(C(F)(F)F)c2)cc1	?	·	·	9.28µM*	?	-60.1*
O=c1oc2ccc(Cl)cc2cc1-c1cn2c(n1)sc1ccccc12	·	·	4.3%[46.1 µM]	·	·	-0.5
COc1ccc(C(C)(O)c2nc(/C=C/c3ccccc3)cs2)cc1 (stereo not drawn)	·	·	·	·	·	10.3
CCCC[n+]1ccn(-c2nc3ccccc3nc2[N-]S(=O)(=O)c2ccc(Cl)cc2)c1	4.1%	-0.1%	-2.6%	-23.5%	-15.5%	16.3
SMILES	HCV inhibitor	MARV entry inh	LASV entry inh	Pf growth 96h	Pf growth 48h	HCMV antiviral
Cc1ccc(NC(=O)COc2cccc(-n3cnnn3)c2)cc1S(=O)(=O)N1CCOCC1	11.2µM*	·	·	?	13.1µM*	-36.5
CC1=C(C(=O)N2CCOCC2)CC(CC(=O)NCCCCc2ccccc2)C(=O)N1Cc1ccc(F)cc1 (stereo not drawn)	·	·	·	·	·	-6.0
Cc1ccc(S(=O)(=O)Nc2ccccc2CNc2ccccn2)cc1	-2.9%	-2.6%	18.3%	6.57µM*	13.1µM*	-18.5
O=C(CSc1n[nH]c(=O)n1C1CC1)Nc1cc(Cl)ccc1Oc1ccccc1	?	8.2µM*	?	?	?	-0.2
C=C(C)COc1ccc2c(CC)cc(=O)oc2c1C	11.2µM*	?	1.3%	68.1%	10.1%	-11.5
CC(=O)c1ccc(N2C(=O)[C@@H]3C(C(=O)CCN4C(=O)c5ccccc5C4=O)=NN[C@@H]3C2=O)cc1	4.3%	?	0.5%	2.33µM*	-2.5%	6.1
COc1ccncc1-c1csc(C(O)c2ccccc2)n1 (stereo not drawn)	·	·	·	·	·	-69.2*
C/C(=N\NC(N)=S)C1(C)CCCCC1	-4.4%	-31.4%	-37.3%	?	?	-61.1*
COc1ccc(S(=O)(=O)c2c(Nc3ccc(C)cc3C)sc(C(=O)c3ccc(F)cc3)c2N)cc1	·	·	-28.0%[46.1 µM]	·	·	4.2
O=C(Nc1cccc(C(=O)O)c1)Nc1ccc2c(c1)OCO2	16.2%	?	0.316µM*	-26.2%	231.0%	-14.0
COc1ccc(NC(=O)CN(c2ccc(OC)c(Cl)c2)S(=O)(=O)c2ccccc2)c(OC)c1	?	·	·	11.7µM*	?	12.7
Cc1ccccc1C(=O)NN(C)c1nc2ccccc2nc1C(F)(F)F	19.3%	?	-25.1%	81.9%	-12.9%	7.6
O=C1COc2ccc(C(=O)CSc3nc4ccccc4c(=O)n3-c3ccc(Cl)c(Cl)c3)cc2N1	-8.1%	?	-12.6%	?	10.4µM*	-80.8*
CCC(C)NC(=O)CSc1nnc(-c2cc(OC)c(OC)c(OC)c2)c(-c2cc(OC)c(OC)c(OC)c2)n1 (stereo not drawn)	-1.0%	-11.5%[46.1 µM]	8.1%[46.1 µM]	13.6%	10.4µM*	57.9
CCOC(=O)N1CCN(C(=O)c2cccn3c(=O)c4cc(Cl)ccc4nc23)CC1	1.5%	-9.4%	12.4%	?	6.3%	54.8
Nc1cc(Br)cc2c1[nH]c(=O)c1ccccc12	·	·	·	·	·	12.0
Cc1ccc(S(=O)(=O)N(C)C)cc1NC(=O)c1cncc(Br)c1	?	?	?	13.1µM*	13.1µM*	?
Cc1ccc(NC(=O)c2cccc(NC(=O)N3CCSc4ncccc43)c2)cc1F	·	·	-4.7%[46.1 µM]	·	·	0.0
O=C(COC(=O)Cc1c(Cl)cccc1Cl)NCc1ccccc1	·	·	·	·	·	-67.9*
COc1ccccc1Cn1c(=S)[nH]c2cc(C(=O)NCCN(C)C)ccc2c1=O	?	10µM*	-0.6%[46.1 µM]	-19.2%	?	-12.4
